# Screening data as filed in PubChem BioAssay.
# A selection: hits, their analogues and other compounds. The true share with any hit is near 8.7%.
# Vaccinia Venus – inhibitors of vaccinia virus (Venus reporter); AID 720580; Vaccinia virus Venus reporter expression, fluorescence; Potency, µM (doses to about 36.5 µM), for inactives: at the top dose activity change, negative = inhibition, hits mostly inhibitors; 330,000 tested, 0.46% active; calls by dose curve; tested in A549 cells; also: nearly all actives have a fitted effect of over 30% in size
# VACV mCherry inh – vaccinia inhibition (mCherry reporter); Vaccinia virus mCherry reporter infection, fluorescence; Potency, µM (highest dose often 36.5 µM), inactives show at the highest dose activity change, negative = inhibition, hits mostly inhibitors; 310,000 tested, 0.63% active; AID 720579; calls by dose curve; tested in A549 cells; also: nearly all actives have a fitted effect of over 35% in size
# Pf growth 96h – P. falciparum growth inhibition at 96 hour, primary screen for plastid delayed-death inhibitors; P. falciparum luciferase reporter growth, 96 h; Potency, µM (highest dose often 28.7 µM), inactives show at the highest dose activity change, negative = inhibition, hits mostly inhibitors; 320,000 tested, 6.9% active; AID 504834
#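 Erythrocytes infected with luciferase-expressing P. falciparum were dispensed at 2% hematocrit and 0.05% parasitemia (final), then incubated with compounds 96 hours at 37 C in 5% CO2. Luminescence after detection reagent addition reported growth.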
# Pf growth 48h – inhibits P. falciparum growth in the first generation, 48 h. P. falciparum luciferase growth in erythrocytes, 48 h. Potency, µM (highest dose often 28.7 µM), inactives show at the top dose activity change, negative = inhibition, hits mostly inhibitors. 310,000 tested, 5.9% active
#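 Compounds are pin-transferred into medium, infected erythrocytes (2% hematocrit, 0.1% parasitemia final) are added, and plates sit one parasite generation at 37 C in 5% CO2. Detection reagent is then added and luminescence measured.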
# AMA1-RON2 inh – inhibitors of Plasmodium falciparum AMA1-RON2 interaction. 360,000 tested, 0.2% active. AlphaScreen AMA1-biotinylated RON2 peptide binding. AID 720542. Potency, µM (highest dose often 58.2 µM), inactives show at the top dose activity change, negative = inhibition, most hits filed as inhibitors;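 also: 0% = vehicle wells and -100% = peptide control; nearly all actives have a fitted effect of over 45% in size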
#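 AMA1 (3D7) with his tag at 25 nM final met compounds first, then biotinylated RON2 peptide at 25 nM; detection used donor plus acceptor beads, 10 µg/mL apiece, read by AlphaScreen after 30 min at room temperature.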
# Numbers without * were called inactive; i = inactive; ? = inconclusive; nt = no result shown; ! = not active in a repeat; [ ] = another dose, or the depositor's remark. Unless noted, calls follow the shape of the dose curve; as a rule, active = well fitted curve in the direction sought with a large enough effect; inconclusive = small, poorly fitted or top-dose-only effect, or another doubt; inactive = no such curve, though single readings can be large; an effect the other way counts as inactive or inconclusive. Unless noted, % is scaled to controls: 0 for no effect and ±100 for the full control effect; potency is read from the fitted curve at half-maximal effect.
SMILES,Vaccinia Venus,VACV mCherry inh,Pf growth 96h,Pf growth 48h,AMA1-RON2 inh
Cc1ccc(NC(=O)Cn2nnc(C(=O)Nc3ccc(C)c(C)c3)c2N)cc1,nt,nt,9.28µM*,6.9%,-19.6%
COc1cccc(C(=O)NC2CCN(C(=O)N3c4ccccc4Sc4ccccc43)CC2)c1,-14.1%,-20.0%,5.22µM*,8.28µM*,-1.8%
CSc1nnc(-c2cccs2)n1-c1ccccc1,0.4%,-0.7%,nt,-3.6%,-29.8%
CC(=O)Nc1ccc(NC(=O)C2Cc3ccccc3N2C(=O)c2ccccc2)cc1 (stereo not given),2.4%,-0.1%,nt,nt,nt
O=C(Nc1ccc(-c2nc3ncccc3o2)cc1)c1ccc([N+](=O)[O-])o1,-21.6%,-29.7%,-1.7%,9.28µM*,-3.2%
CC1(C)CC(=O)c2cc(C(=O)Nc3ccccc3)c(=O)[nH]c2C1,-8.0%,-5.2%,nt,nt,nt
Clc1cccc(N2CCNCC2)c1,-17.8%,-0.1%,13.5µM*!,?,3.0%
CCN(CC)S(=O)(=O)c1cc(NC(=O)c2ccc(Br)s2)ccc1C,-15.0%,i,14.7µM*,?,-13.0%
O=C1C2CCCN2c2ccc(S(=O)(=O)N3CCOCC3)cc2N1Cc1ccccc1F (stereo not given),-4.4%,-11.2%,11.7µM*,?,-2.7%
Cc1ccc(NC(=O)c2c(Nc3ccccc3C)sc(C(=O)c3ccccc3)c2N)cc1,-29.8%,?,nt,nt,nt
CCN(CC)CCOc1ccc(/C(=C(/Cl)c2ccccc2)c2ccccc2)cc1,-28.1%,-19.8%,9.28µM*,9.28µM*!,-19.6%
O=C(CNC(=O)c1ccc(F)cc1)N/N=C/c1cc(Br)ccc1OCc1ccccc1,nt,nt,?,2.2%,31.7%
CC(C)Cn1c(N)c(C(=O)CSc2nnc(C3CC3)n2C2CC2)c(=O)n(C)c1=O,-8.6%,i,8.28µM*,?,-9.6%
Cc1ccc(Nc2nc3ccc(C)cc3nc2-n2nc(C)cc2C)c(C)c1,-11.8%,-7.9%,nt,nt,nt
CCOC(=O)C1CCN(C(=O)c2ccc3c(c2)N=C(CC)c2cc(C)ccc2S3)CC1,-9.6%,-3.5%,nt,nt,nt
CN(C)Cc1c(C(=O)Nc2ccccc2)[nH]c2ccccc12,2.0%,i,9.28µM*,2.94µM*,0.5%
CN(C)c1cccc(C(=O)Nc2nc3ccccc3[nH]2)c1,-23.6%,-29.6%,-62.2%,-62.4%,?
O=C(O)c1ccc2c(c1)C(=O)/C(=C\c1ccco1)C2=O,nt,nt,11.7µM*,-12.8%,-24.8%
Cc1cccc(N2CCN(C(=O)c3ccc(NC(=O)c4nsc5ccccc45)cc3)CC2)c1C,-14.4%[7.34 µM],-15.2%[7.34 µM],nt,nt,nt
CCN(CC)S(=O)(=O)c1ccc(N/N=C(\C)c2ccc(OC)cc2O)nc1,nt,nt,?,13.1µM*,38.4%
O=C1C=C(c2ccccc2)C[C@H](c2cccs2)[C@H]1n1nnc([N+](=O)[O-])n1,?,14.1µM*,8.28µM*,1.85µM*,-0.8%[2.32 µM]
Cc1cccnc1NC(=O)c1ccc(Cl)c(S(=O)(=O)N2CCCCCC2)c1,-20.1%,-11.1%,?,?,92.9%
CCCCCCn1c(CN2CCN(C(=O)c3ccco3)CC2)nc2c1c(=O)n(C)c(=O)n2C,-9.8%,-12.8%,?,?,1.7%
CN(C)c1ccc(C=Nc2ccc(/C=C3\C=Cc4ccccc43)cc2)cc1,-18.5%,?,nt,nt,nt
COc1ccc(C(CCN2CCOCC2)c2c(OC)cc(OC)c3c(C)cc(=O)oc23)cc1 (stereo not given),-13.6%,?,?,?,-4.8%
SMILES,Vaccinia Venus,VACV mCherry inh,Pf growth 96h,Pf growth 48h,AMA1-RON2 inh
CCOC(=O)C1CCCN(C(=O)c2cccc(NC(=O)c3nsc4ccccc34)c2)C1 (stereo not given),-1.5%,-4.2%,nt,nt,nt
C=CCc1ccc(OC)cc1,3.98µM*!,2.24µM*!,53.4%,16.8%,9.3%
CCN(CC)S(=O)(=O)c1csc(C(=O)NC2CCCCC2)c1,-14.9%,-22.6%,nt,-17.1%,-7.7%
Cn1c(CN2CCN(c3cccc(Cl)c3)CC2)nc2ccccc21,nt,nt,?,13.1µM*,23.2%
Cc1cnc(-n2ncc(C(=O)N(C)C3CCOC3)c2C)nc1-c1ccc(F)cc1 (stereo not given),8.3%,-10.5%,nt,nt,nt
CCCOc1ccccc1N/C(N)=N/c1nc(C)cc(C)n1,4.2%,-17.0%,-22.9%,14.7µM*,-7.0%
Cc1ncsc1C(=O)N1N=C2/C(=C/c3ccc(N4CCOCC4)cc3)CCCC2C1c1ccc(N2CCOCC2)cc1 (stereo not given),0.3%,-23.8%,5.22µM*,?,-17.2%
CN1CCN(C2=Cc3ccccc3Sc3cc(F)c(F)cc32)CC1,-18.8%,?,?,6.57µM*,?
O=C(Nn1c(SCc2ccccc2F)nc2ccsc2c1=O)c1ccccc1,-0.3%,-1.0%,6.57µM*,7.2%,-8.5%
CCCCNC(=O)CN1CCN(c2ccc(NC(=O)c3ccc(OC)cc3)cc2C(=O)O)CC1,-9.7%,-6.5%,nt,nt,nt
COc1ccc(NC(=O)C2CCN(C3=NS(=O)(=O)C(c4ccc(C)c(C)c4)=C3C)CC2)cc1OC,-2.4%,-0.8%,nt,nt,nt
CCN(Cc1ccccc1)c1ncnc2c1nnn2C,-5.0%,-10.2%,nt,nt,nt
Cc1cc(N2CCN(C(=O)c3ccco3)CC2)n2nc(C)c(-c3ccccc3)c2n1,nt,nt,-28.7%,11.7µM*,6.5%
N#CC1=C(N)Oc2ccc3ccc(O)cc3c2C1c1cccnc1 (stereo not given),?,?,?,1.31µM*,-1.7%
Cn1c(N)c(C(=O)CSc2nnc(-c3ccccc3F)n2N)c(=O)n(C)c1=O,1.7%,-7.0%,10.4µM*,?,8.8%
CC1=CC(=C(C#N)C#N)C=C(C)N1Cc1ccccc1,-7.2%,-6.5%,4.65µM*,?,4.0%
CC(NNC(=O)c1ccccc1)c1ccccc1 (stereo not given),nt,nt,94.4%,84.9%,nt
O=C(NCc1ccccc1F)C1CCN(c2nn3cc(-c4ccc(F)cc4)nc3s2)CC1,-0.5%,-10.2%,nt,nt,nt
CCCCOCCCNC(=O)C1CCCCC1,-5.0%,-13.3%,8.28µM*,4.3%,1.5%
O=C(COc1ccc(Br)cc1Cl)Nc1ncn[nH]1,-4.7%,-4.7%,nt,nt,nt
O=C1NC(=O)C2(Cc3c(nc4ccccn4c3=O)N3CCCCCC32)C(=O)N1Cc1ccccc1 (stereo not given),-6.7%,-11.4%,5.22µM*,?,-10.5%
Cc1nc(C)c(-c2ccc(SCC(=O)Nc3cccc(Cl)c3)nn2)s1,-13.8%,-11.3%,13.1µM*,-6.8%,-2.0%
CCOC(=O)c1c(C)oc2nc(C)nc(NCC3CCN(Cc4ccccc4C)CC3)c12,-4.3%,-20.0%,nt,nt,nt
CN(C)c1ccc(-c2ccnc3c2CC(C)(C(=O)Nc2cccc(N(C)C)c2)O3)cc1 (stereo not given),3.1%,2.6%,nt,nt,17.8µM*
CCCn1c2ccccc2c2cnn(CC(=O)N(CCCOC(C)C)Cc3ccco3)c(=O)c21,-15.6%,-11.9%,nt,nt,nt
Cc1nc([N+](=O)[O-])c(Br)n1CC(=O)c1ccc2ccccc2c1,1.58µM*,1.12µM*,?,nt,-2.8%
